Records with an inconclusive call do not appear. Calls of active or inactive are those of the source. Calls come from the whole dose curve; as a rule, active = well fitted activation curve with a large enough effect; inconclusive = small, poorly fitted or top-dose-only effect; inactive = no such curve, though single readings can be large or run the other way.
target: D(1A) dopamine receptor (Homo sapiens) (UniProt P21728); assay: HTS Assay for Allosteric Agonists of the Human D1 Dopamine Receptor: Primary Screen for Potentiators (AID 488982); conditions: HEK293 T-REx D1 inducible cells, calcium flux, kinetic fluorescence; series mostly up to 8.37 µM; activity, positive = potentiation: at the top concentration; for activity, positive = potentiation: 0% is about no effect
Sequence (P21728 whole entry, looked up): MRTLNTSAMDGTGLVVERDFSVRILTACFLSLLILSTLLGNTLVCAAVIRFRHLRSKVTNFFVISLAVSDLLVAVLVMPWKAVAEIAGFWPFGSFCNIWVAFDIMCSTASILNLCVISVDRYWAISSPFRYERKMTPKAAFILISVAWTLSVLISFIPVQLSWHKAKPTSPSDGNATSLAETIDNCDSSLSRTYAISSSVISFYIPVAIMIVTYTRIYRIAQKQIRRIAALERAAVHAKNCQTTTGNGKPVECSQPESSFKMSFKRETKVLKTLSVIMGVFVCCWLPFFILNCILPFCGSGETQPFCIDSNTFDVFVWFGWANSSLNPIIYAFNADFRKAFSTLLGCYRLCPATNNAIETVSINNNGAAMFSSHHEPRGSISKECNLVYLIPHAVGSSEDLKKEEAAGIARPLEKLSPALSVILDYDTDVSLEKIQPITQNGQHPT
Text: Dopamine receptors (DARs) are involved in the etiology and/or therapy of a number of neuropsychiatric and endocrine disorders. For instance, all receptor-based antiparkinsonian drugs work via stimulating the […] DAR subtype whereas all FDA-approved antipsychotic agents are antagonists of this receptor. […] There are three different types of allosteric modulators that we are seeking, two of which will stimulate or augment receptor signaling, allosteric agonists and potentiators, while the third, allosteric antagonists, will attenuate receptor signaling. The present primary screening assay measures compound agonism by tracking calcium flux in a […], inducible Hek293 Trex D1 cell line.
Freshly passaged cells are plated in 1536 well black, clear bottom plates at a density of 4000 cells/well in 3 ul of complete media containing 1x tetracycline inducer. After an overnight incubation at 30 C in 5% CO2, cells are loaded with 2 ul of the no wash Calcium Assay Kit (ABD Bioquest) and incubated at room temperature for 30 to 90 minutes. A 10 cycle (1 second/cycle) baseline measurement is taken and then the FDSS online 1536 pintool delivers 23 nl of compound library (as well as dopamine controls) to the plate. The plate is measured for kinetically at 1 cycle/sec for 180 seconds and is considered to be the agonist portion of the assay (eg, compounds which activate a positive calcium response during this portion are flagged as potential agonists). Following the 180 second read, 1 ul of an EC20 of dopamine is delivered by an onboard pipette head. Measurements are taken kinetically for an additional 180 seconds.
Potency is the fitted concentration of half-maximal effect.

SMILES | activity, positive = potentiation | Potency
Nc1ccn([C@H]2CC[C@@H](CO)O2)c(=O)n1 | -25.7% (inactive) | –
COc1ccc(C2CNC(=O)C2)cc1OC1CCCC1 (stereo not given) | -1.9% (inactive) | –
COc1ccc(CCN(C)CCCC(C#N)(c2ccc(OC)c(OC)c2)C(C)C)cc1OC (stereo not given) | -23.8% (inactive) | –
COc1ccccc1OCCNCC(O)COc1cccc2[nH]c3ccccc3c12 (stereo not given) | -75% (inactive) | –
Cc1cc(C(C)(C)C)c(O)c(C)c1CC1=NCCN1 | 6.42% (inactive) | –
COc1cc2nc(N3CCN(C(=O)C4COc5ccccc5O4)CC3)nc(N)c2cc1OC (stereo not given) | -43% (inactive) | –
Cn1cnc2c1c(=O)[nH]c(=O)n2C | -1.18% (inactive) | –
Nc1nc2c(ncn2COC(CO)CO)c(=O)[nH]1 | -0.434% (inactive) | –
NCCc1cnc[nH]1 | 18% (inactive) | –
O=c1[nH]cc(F)c(=O)[nH]1 | -2.4% (inactive) | –
CC(C)(Oc1ccc(C2CC2(Cl)Cl)cc1)C(=O)O (stereo not given) | 8.35% (inactive) | –
NCCCCCC(=O)O | -9.52% (inactive) | –
CN1CCN(CCCN2c3ccccc3Sc3ccc(Cl)cc32)CC1 | -78.6% (inactive) | –
NCCS(=O)(=O)O | 6.95% (inactive) | –
COC(=O)Nc1nc2ccc(C(=O)c3cccs3)cc2[nH]1 | 2.42% (inactive) | –
CNCCCC12CCC(c3ccccc31)c1ccccc12 | -122% (inactive) | –
CC1COc2c(N3CCN(C)CC3)c(F)cc3c(=O)c(C(=O)O)cn1c23 (stereo not given) | 12.2% (inactive) | –
CCCNCC(O)COc1ccccc1C(=O)CCc1ccccc1 (stereo not given) | -85.5% (inactive) | –
CC(C)NCC(O)COc1ccc(CCOCC2CC2)cc1 (stereo not given) | 32.7% (inactive) | –
CN(C)C(=O)C(CCN1CCC(O)(c2ccc(Cl)cc2)CC1)(c1ccccc1)c1ccccc1 | 10.2% (inactive) | –

SMILES | activity, positive = potentiation | Potency
COc1ccccc1N1CCN(CC(O)COc2cccc3ccccc23)CC1 (stereo not given) | -58.8% (inactive) | –
NS(=O)(=O)c1cc2c(cc1Cl)NCNS2(=O)=O | 16.6% (inactive) | –
NC(=O)NO | 31.2% (inactive) | –
CCOC(=O)C(C)(C)Oc1ccc(Cl)cc1 | 12.3% (inactive) | –
Nc1c2c(nc3ccccc13)CCCC2 | -12% (inactive) | –
CN1C2CCC1CC(OC(=O)C(CO)c1ccccc1)C2 (stereo not given) | – | inactive
O=C1N(c2ccccc2)c2ccccc2C1(Cc1ccncc1)Cc1ccncc1 | -62.5% (inactive) | –
CS(=O)(=O)Nc1ccc([N+](=O)[O-])cc1Oc1ccccc1 | 11.4% (inactive) | –
CCc1cccc2c3c([nH]c12)C(CC)(CC(=O)O)OCC3 (stereo not given) | -7.52% (inactive) | –
CN1C(C(=O)Nc2ccccn2)=C(O)c2ccccc2S1(=O)=O | 7.36% (inactive) | –
NC12CC3CC(CC(C3)C1)C2 | 29.3% (inactive) | –
CCOC(=O)c1ncn2c1CN(C)C(=O)c1cc(F)ccc1-2 | 4.26% (inactive) | –
CC#C[C@]1(O)CC[C@H]2[C@@H]3CCC4=CC(=O)CCC4=C3[C@@H](c3ccc(N(C)C)cc3)C[C@@]21C | – | 2310 nM (active)
COc1ccccc1OCC(O)CN1CCN(CC(=O)Nc2c(C)cccc2C)CC1 (stereo not given) | -32.8% (inactive) | –
O=C1c2c(O)ccc(O)c2C(=O)c2c(NCCNCCO)ccc(NCCNCCO)c21 | -5.3% (inactive) | –
CC[N+](CC)(CC)CCOc1cccc(OCC[N+](CC)(CC)CC)c1OCC[N+](CC)(CC)CC | 4.6% (inactive) | –
Cn1ccc2cc3c(cc21)CCN3C(=O)Nc1cccnc1 | -66.2% (inactive) | –
NC(CO)C(=O)NNCc1ccc(O)c(O)c1O (stereo not given) | 29.4% (inactive) | –
CN(C)CCC=C1c2ccccc2C=Cc2ccccc21 | -82.6% (inactive) | –
Cc1ccc(C(=O)Nc2ccc(S(=O)(=O)O)c3cc(S(=O)(=O)O)cc(S(=O)(=O)O)c23)cc1NC(=O)c1cccc(NC(=O)Nc2cccc(C(=O)Nc3cc(C(=O)Nc4ccc(S(=O)(=O)O)c5cc(S(=O)(=O)O)cc(S(=O)(=O)O)c45)ccc3C)c2)c1 | 26.6% (inactive) | –

— PubChem BioAssay (NCATS)
